# Measurements: PubChem BioAssay (Tox21)
# Activity calls are given as the source filed them. Entries that show only a call come without a potency. Unless noted, calls come from the whole dose curve; as a rule, active = well fitted curve in the direction sought with a large enough effect in the repeat runs; inconclusive = weak or mixed curves; inactive = no such curve, though single readings can be large; an effect the other way counts as inactive or inconclusive.
# What was measured:
# [1] = qHTS assay for small molecule agonists of the p53 signaling pathway - cell viability (AID 651633; calls by dose curve;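 note: p53RE-bla HCT reporter cells with a stable beta-lactamase p53 reporter; series mostly up to about 83 µM; nearly all actives have a fitted effect of over 30% in size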)
# Summary of the method: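 p53RE-bla cells, seeded at 4,000 per well and rested 5 h at 37 C/5% CO2, received compounds in DMSO for 16 h at 37 C. CellTiter-Glo was then added, and luminescence was read after 30 min at room temperature to gauge cytotoxicity.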
# [2] = qHTS assay to test for compound auto fluorescence at 590 nm (red) in HepG2 cells (AID 720674)
# Summary of the method: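 Compound auto-fluorescence is scored relative to Rose Bengal sodium, measured at 540/590 nm in live HepG2 cultures after 1 hr compound contact (37 C, 5% CO2).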
# [3] = qHTS assay to test for compound auto fluorescence at 460 nm (blue) in HEK293 cells (AID 720678)
# Summary of the method: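 HEK293 cells (2,000/well, medium with 10% dialyzed FBS) attached 4-5 hr, then exposed to compound overnight at 37C, 5% CO2. Blue fluorescence read at 405/460 nm, with triamterene as reference fluorophore.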
# [4] = qHTS assay to test for compound auto fluorescence at 460 nm (blue) in HEK293 cell free culture (AID 720681)
# Summary of the method: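 Test compounds were pinned into cell-free culture medium (DMEM with 10% FBS) and fluorescence was read directly at Ex/Em 405/460 nm. Signals were expressed as fluorescence equivalents of triamterene, with DMSO vehicle as control.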
# [5] = qHTS assay to test for compound auto fluorescence at 535 nm (green) in HEK293 cell free culture (AID 720682)
# Summary of the method: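 Green-label autofluorescence (485 nm excitation, 535 nm emission) measured on compound added to cell-free culture medium (DMEM, 10% FBS). Output is expressed relative to fluorescein.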
# [6] = qHTS assay to test for compound auto fluorescence at 590 nm (red) in HEK293 cell free culture (AID 720683)
# Summary of the method: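 Tox21 10K library compounds were pinned into cell-free DMEM with 10% FBS and fluorescence was read at excitation 540 nm. Activity is expressed as Rose Bengal sodium equivalency.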
# [7] = biological target: Glucocorticoid receptor (Homo sapiens) (UniProt P04150); test: qHTS assay to identify small molecule antagonists of the glucocorticoid receptor (GR) signaling pathway (AID 720692; active = well fitted inhibition curve with a large enough effect in the signal ratio in the repeat runs, not every such curve was filed as active; inconclusive = weak or mixed curves, or effect the other way; inactive = no such curve, though single readings can be large or run the other way; the % refers to the signal ratio; note: potency is the fitted concentration of half-maximal effect)
# Glucocorticoid receptor (Homo sapiens), sequence (P04150 whole entry, looked up): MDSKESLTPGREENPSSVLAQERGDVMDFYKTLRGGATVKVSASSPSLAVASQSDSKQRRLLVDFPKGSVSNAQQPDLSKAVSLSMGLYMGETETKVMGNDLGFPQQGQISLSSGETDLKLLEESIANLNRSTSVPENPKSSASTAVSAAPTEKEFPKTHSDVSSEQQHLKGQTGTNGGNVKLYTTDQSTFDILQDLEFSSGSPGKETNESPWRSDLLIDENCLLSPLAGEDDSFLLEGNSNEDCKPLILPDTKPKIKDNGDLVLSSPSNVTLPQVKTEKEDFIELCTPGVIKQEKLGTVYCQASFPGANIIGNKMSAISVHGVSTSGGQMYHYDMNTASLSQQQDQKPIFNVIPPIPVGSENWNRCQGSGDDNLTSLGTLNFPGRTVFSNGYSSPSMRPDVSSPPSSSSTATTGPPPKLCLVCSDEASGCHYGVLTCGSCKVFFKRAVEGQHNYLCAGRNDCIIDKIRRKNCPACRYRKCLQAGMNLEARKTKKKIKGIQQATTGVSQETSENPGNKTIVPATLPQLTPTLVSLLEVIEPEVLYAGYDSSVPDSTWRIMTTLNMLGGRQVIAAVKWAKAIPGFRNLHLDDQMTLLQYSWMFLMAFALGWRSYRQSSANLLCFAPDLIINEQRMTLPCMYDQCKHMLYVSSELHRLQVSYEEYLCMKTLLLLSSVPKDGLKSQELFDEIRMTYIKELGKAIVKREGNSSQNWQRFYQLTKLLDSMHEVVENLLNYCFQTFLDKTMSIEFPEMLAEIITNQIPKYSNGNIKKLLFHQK
# Summary of the method: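 Tox21 10K library screened in concentration-response for blockade of dexamethasone (5 nM final)-induced GRE-bla reporter activity in HeLa cells; 18 h treatment, fluorescence read.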
# [8] = qHTS assay for identifying genotoxic compounds that show differential cytotoxicity against isogenic chicken DT40 cell lines with known DNA damage response pathways - wild type cell line (AID 743012); note: nearly all actives have a fitted effect of over 60% in size; note: potency is the fitted concentration of half-maximal effect
# Summary of the method: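 Endpoint: CellTiter-Glo luminescence, 30 min RT. Cells: wild type DT40, 300/well. Exposure: compounds in DMSO, 40 h, 37 C/5% CO2, after ~0.5 h pre-incubation.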
# [9] = qHTS assay for identifying genotoxic compounds that show differential cytotoxicity against isogenic chicken DT40 cell lines with known DNA damage response pathways - Rev3 mutant cell line (AID 743014); note: nearly all actives have a fitted effect of over 55% in size
# [10] = qHTS assay for identifying genotoxic compounds that show differential cytotoxicity against isogenic chicken DT40 cell lines with known DNA damage response pathways - Rad54/Ku70 mutant cell line (AID 743015); note: nearly all actives have a fitted effect of over 60% in size
# [11] = qHTS assay to identify small molecule antagonists of the androgen receptor (AR) signaling pathway - cell viability counter screen (AID 743033; note: nearly all actives have a fitted effect of over 45% in size)
# [12] = biological target: Estrogen receptor (Homo sapiens) (UniProt P03372); test: qHTS assay to identify small molecule agonists of the estrogen receptor alpha (ER-alpha) signaling pathway (AID 743075; calls by dose curve;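 note: HEK293 GripTite cells with ER-alpha and UAS-driven beta-lactamase reporter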; note: potency is the fitted concentration of half-maximal effect)
# Estrogen receptor (Homo sapiens), sequence (P03372 whole entry, looked up): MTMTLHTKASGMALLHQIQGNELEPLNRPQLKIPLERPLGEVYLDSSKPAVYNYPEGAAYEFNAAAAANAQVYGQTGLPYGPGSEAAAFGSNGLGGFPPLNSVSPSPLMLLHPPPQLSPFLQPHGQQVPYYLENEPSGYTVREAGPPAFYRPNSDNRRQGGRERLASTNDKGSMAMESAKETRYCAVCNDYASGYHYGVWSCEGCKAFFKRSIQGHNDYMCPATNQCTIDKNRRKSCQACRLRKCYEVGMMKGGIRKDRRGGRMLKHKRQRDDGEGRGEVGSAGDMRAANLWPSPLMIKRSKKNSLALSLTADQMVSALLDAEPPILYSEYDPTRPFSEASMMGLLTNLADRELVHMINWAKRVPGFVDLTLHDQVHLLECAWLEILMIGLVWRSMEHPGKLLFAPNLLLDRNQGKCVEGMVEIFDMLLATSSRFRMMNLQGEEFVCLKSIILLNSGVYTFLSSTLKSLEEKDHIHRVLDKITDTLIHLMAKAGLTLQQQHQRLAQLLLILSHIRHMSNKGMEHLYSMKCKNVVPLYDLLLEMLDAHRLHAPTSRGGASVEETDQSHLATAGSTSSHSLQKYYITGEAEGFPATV
# [13] = biological target: Estrogen receptor (Homo sapiens) (UniProt P03372); test: qHTS assay to identify small molecule agonists of the estrogen receptor alpha (ER-alpha) signaling pathway using the BG1 cell line (AID 743079); note: nearly all actives have a fitted effect of over 20% in size; note: potency is the fitted concentration of half-maximal effect
# [14] = qHTS assay to identify small molecule antagonists of the estrogen receptor alpha (ER-alpha) signaling pathway using the BG1 cell line (AID 743080; calls by dose curve;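 note: BG1 cells stimulated with 17beta-estradiol alongside compound; series mostly up to about 70 µM; nearly all actives have a fitted effect of over 25% in size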)
# Summary of the method: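 BG1-Luc-4E2 cells (endogenous full-length ER-alpha, 4xERE luciferase) hormone-starved 5 days in charcoal-stripped FBS, plated 4,000/well for 24 h, then compound plus 17beta-estradiol for 21.5 h at 37 C; ONE-Glo luminescence read.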
# [15] = biological target: Peroxisome proliferator-activated receptor gamma (Homo sapiens) (UniProt P37231); test: qHTS assay to identify small molecule agonists of the peroxisome proliferator-activated receptor gamma (PPARg) signaling pathway (AID 743094; active = well fitted activation curve with a large enough effect in the signal ratio in the repeat runs, not every such curve was filed as active; inconclusive = weak or mixed curves, or effect the other way; inactive = no such curve, though single readings can be large or run the other way; the % refers to the signal ratio)
# Peroxisome proliferator-activated receptor gamma (Homo sapiens), sequence (P37231 whole entry, looked up): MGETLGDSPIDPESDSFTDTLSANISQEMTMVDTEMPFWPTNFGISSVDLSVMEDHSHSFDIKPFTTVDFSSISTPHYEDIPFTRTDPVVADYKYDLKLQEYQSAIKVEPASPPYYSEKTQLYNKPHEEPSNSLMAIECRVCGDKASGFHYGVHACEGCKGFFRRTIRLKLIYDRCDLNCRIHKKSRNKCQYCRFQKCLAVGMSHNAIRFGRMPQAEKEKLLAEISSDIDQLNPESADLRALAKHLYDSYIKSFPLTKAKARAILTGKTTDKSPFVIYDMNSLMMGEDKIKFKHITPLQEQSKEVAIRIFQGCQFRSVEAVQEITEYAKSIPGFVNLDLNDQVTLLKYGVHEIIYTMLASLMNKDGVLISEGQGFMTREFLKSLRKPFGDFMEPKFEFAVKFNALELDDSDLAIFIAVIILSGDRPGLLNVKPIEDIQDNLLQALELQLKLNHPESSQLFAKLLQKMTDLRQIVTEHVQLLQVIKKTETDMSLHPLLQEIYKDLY
# Summary of the method: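 Fluorescence-based beta-lactamase readout in HEK293H PPARg UAS-bla cells after 17 h compound exposure (37C) and 1 h B/G FRET substrate incubation at room temperature.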
# [16] = qHTS assay for small molecule agonists of the p53 signaling pathway (AID 651631; calls by dose curve; note: nearly all actives have a fitted effect of over 15% in size; note: potency is the fitted concentration of half-maximal effect)
# Summary of the method: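 HCT-116 cells carrying a beta-lactamase reporter under p53 response elements were dosed with compound for 16 h at 37 °C. LiveBLAzer B/G FRET substrate was then added for 2 h at room temperature, and fluorescence intensity was read to detect pathway agonism.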
# [17] = qHTS assay to test for compound auto fluorescence at 460 nm (blue) in HepG2 cells (AID 720687)
# Summary of the method: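 Cells (2,000/well in MEM with 10% FBS) attached overnight at 37 C, then were exposed to compound or DMSO for 1 hr at 37 C, 5% CO2. Fluorescence read at Ex/Em 405/460 nm, expressed as triamterene-equivalent signal.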
# [18] = biological target: Aryl hydrocarbon receptor (Homo sapiens) (UniProt P35869); test: qHTS assay to identify small molecule that activate the aryl hydrocarbon receptor (AhR) signaling pathway (AID 743085);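 note: HG2L7.5c1 human HepG2 liver cells with stably integrated DRE-driven firefly reporter; series mostly up to about 70 µM; nearly all actives have a fitted effect of over 15% in size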
# Aryl hydrocarbon receptor (Homo sapiens), sequence (P35869 whole entry, looked up): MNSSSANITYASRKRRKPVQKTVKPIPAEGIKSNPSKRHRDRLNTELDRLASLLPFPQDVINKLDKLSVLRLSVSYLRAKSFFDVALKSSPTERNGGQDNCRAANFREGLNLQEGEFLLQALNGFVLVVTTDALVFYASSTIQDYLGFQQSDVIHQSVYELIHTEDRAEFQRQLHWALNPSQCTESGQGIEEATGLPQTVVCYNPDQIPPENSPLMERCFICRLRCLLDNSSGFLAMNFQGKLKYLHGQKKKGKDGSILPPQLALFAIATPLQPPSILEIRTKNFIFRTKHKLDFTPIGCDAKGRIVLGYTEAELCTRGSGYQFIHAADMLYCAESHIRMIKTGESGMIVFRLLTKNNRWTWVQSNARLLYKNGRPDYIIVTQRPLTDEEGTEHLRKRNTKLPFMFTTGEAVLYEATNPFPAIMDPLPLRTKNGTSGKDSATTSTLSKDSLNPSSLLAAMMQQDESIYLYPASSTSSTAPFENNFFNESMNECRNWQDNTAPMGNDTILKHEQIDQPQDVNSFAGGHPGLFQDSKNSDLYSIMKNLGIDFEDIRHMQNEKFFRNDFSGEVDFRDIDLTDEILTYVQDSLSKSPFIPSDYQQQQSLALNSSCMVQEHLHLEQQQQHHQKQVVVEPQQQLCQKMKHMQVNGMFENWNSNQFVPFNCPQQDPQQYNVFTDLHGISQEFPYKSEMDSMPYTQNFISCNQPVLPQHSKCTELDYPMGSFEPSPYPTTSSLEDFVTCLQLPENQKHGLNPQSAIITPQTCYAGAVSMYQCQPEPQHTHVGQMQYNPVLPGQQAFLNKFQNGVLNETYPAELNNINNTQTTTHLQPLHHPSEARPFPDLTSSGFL
# Summary of the method: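 HepG2 cells stably carrying a 20-DRE firefly luciferase reporter (HG2L7.5c1) treated with compound for 24 hr at 37C. Luciferase read by ONE-Glo luminescence, with CellTiter-Fluor viability read first.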
# [19] = biological target: Nuclear receptor subfamily 1 group I member 2 (Homo sapiens) (UniProt O75469); test: CYP3A4 induction through human pregnane X receptor (PXR) by small molecules, qHTS assay (AID 1346984); note: nearly all actives have a fitted effect of over 40% in size; note: potency is the fitted concentration of half-maximal effect
# Summary of the method: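 After 24 h at 37C with compound, DPX-2 cells (HepG2, co-transfected PXR response element and CYP3A4 promoter-luciferase) got 3uM final P450-Glo Luciferin-IPA for 3 h; One-Glo luminescence followed.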
# [20] = biological target: Nuclear receptor subfamily 1 group I member 2 (Homo sapiens) (UniProt O75469); test: Human pregnane X receptor (PXR) activation by small molecules, qHTS assay (AID 1346985); note: nearly all actives have a fitted effect of over 40% in size
# Summary of the method: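 DPX-2 cells (HepG2 co-transfected with a PXR response element and a CYP3A4-promoter luciferase construct) were seeded at 2,000 per well, rested 5 hr at 37C, then exposed to DMSO-dissolved compounds for 24 hr. Activation was read as luciferase luminescence.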
Structure (SMILES),Potency [1],outcome [2],Potency [3],Potency [4],Potency [5],outcome [6],Potency [7],Potency [8],Potency [9],Potency [10],Potency [11],Potency [12],Potency [13],Potency [14],Potency [15],Potency [16],Potency [17],Potency [18],Potency [19],Potency [20]
c1ccccc1,inactive,inactive,inactive,inactive,inactive,inactive,inactive,inactive,inactive,inactive,inactive,inactive,inactive,inactive,inactive,,,,,
Cc1cccc(C)c1[N+](=O)[O-],,,,,,,inactive,,,,,,,,,,,,,
C=CC(=O)OCCCCCCCC(C)C,,,,,,,,,,,,,,,,inactive,,,,
COc1ccc(OC)c([C@@H](O)[C@H](C)N)c1,inactive,inactive,inactive,,inactive,,inactive,inactive,inactive,inactive,inactive,inactive,inactive,inactive,inactive,inactive,inactive,inactive,inactive,inactive
CN(C)CCCCCCN(C)C,,inactive,inactive,inactive,inactive,inactive,inactive,inactive,,inactive,inactive,,,,,,,inactive,,
CN1[C@H]2CC[C@@H]1[C@@H](C(=O)O)[C@@H](OC(=O)c1ccccc1)C2,inactive,inactive,inactive,inactive,inactive,inactive,,inactive,inactive,inactive,inactive,inactive,inactive,inactive,inactive,,inactive,,inactive,inactive
C[C@]12CC[C@H](OS(=O)(=O)O)CC1=CC[C@@H]1[C@@H]2CC[C@]2(C)C(=O)CC[C@@H]12,,inactive,inactive,inactive,inactive,inactive,,,inactive,inactive,inactive,inactive,13.3 µM (active),inactive,inactive,inactive,inactive,inactive,inactive,inactive
Clc1ccc2c(c1)C(c1ccccc1)=NCc1nncn1-2,inactive,,inactive,inactive,inactive,inactive,inactive,inactive,,inactive,inactive,inactive,inactive,inactive,inactive,inactive,inactive,inactive,inactive,inactive
C[C@]12C=CC(=O)C=C1CC[C@@H]1[C@@H]2CC[C@]2(C)OC(=O)CC[C@@H]12,inactive,inactive,inactive,,inactive,inactive,,inactive,,inactive,inactive,21.3 µM [inconclusive] (active),5.31 µM (active),inactive,inactive,inactive,,,inactive,inactive
O=c1[nH]cc(N(CCCl)CCCl)c(=O)[nH]1,,inactive,,inactive,inactive,inactive,,inactive,,inactive,inactive,inactive,inactive,inactive,inactive,21.1 µM (active),inactive,inactive,inactive,inactive
N#CC1(N2CCCCC2)CCCCC1,inactive,inactive,inactive,inactive,inactive,inactive,inactive,inactive,,inactive,inactive,inactive,inactive,inactive,inactive,,inactive,inactive,inactive,inactive
C=C[C@H]1CN2CC[C@H]1C[C@@H]2[C@@H](O)c1ccnc2ccccc12,,inactive,inactive,inactive,inactive,,inactive,,,,,,,,inactive,,,inactive,inactive,inactive
[2H]C([2H])([2H])[C@H](N)Cc1ccccc1,inactive,inactive,inactive,,inactive,inactive,inactive,inactive,inactive,inactive,,inactive,inactive,inactive,inactive,inactive,inactive,inactive,inactive,inactive
CC(C)(O)[C@@H]1[C@H]2OC(=O)[C@@H]1[C@]1(O)C[C@H]3O[C@]34C(=O)O[C@H]2[C@]14C,inactive,inactive,inactive,inactive,,inactive,inactive,inactive,,inactive,inactive,,,,,inactive,,,inactive,inactive
CNc1ccc(C(=O)CC(O)CCC(C)C2OC(=O)CC(O)CC(=O)CC(O)CC(O)CC(O)CC(O)CC3(O)CC(O)C(C(=O)OC)C(CC(O[C@@H]4O[C@H](C)[C@@H](O)[C@H](N)[C@@H]4O)/C=C/C=C/C=C/C=C/C=C/C=C/C=C/C2C)O3)cc1 (stereo partly specified),inactive,inactive,,inactive,inactive,inactive,inactive,,,,inactive,inactive,inactive,inactive,,,inactive,inactive,inactive,inactive
CC(C)CCC(=O)O[C@H]1CC[C@H]2[C@@H]3CCC4=CC(=O)CC[C@]4(C)[C@H]3CC[C@]12C,,inactive,inactive,,inactive,,6.01 µM (active),7.5 µM (active),inactive,inactive,inactive,4.77 µM [inconclusive] (active),0.0668 µM (active),inactive,inactive,,inactive,,inactive,inactive
Cc1ccccc1-n1c(CF)nc2ccc(N)cc2c1=O,,inactive,inactive,inactive,,inactive,,,inactive,,inactive,,,,inactive,inactive,inactive,,7.08 µM (active),inactive
C[N+]1(C)CCCCC1COC(=O)C(O)(c1ccccc1)c1ccccc1 (stereo unspecified),inactive,,inactive,,inactive,inactive,inactive,inactive,,inactive,inactive,,,,,,,inactive,inactive,inactive
